Experimental data: PubChem BioAssay AID1259343 (VanderVen Lab, College of Veterinary Medicine, Cornell …, 2017)
Among all 6,200 compounds or so, about 2,900 (47%) were called active. The set was probably picked from earlier hits. Some of the results follow. A number with no mark means an inactive call. No stated cut-off is given here; in the data, active means inhibition above about 50%; inactive means the rest.

Assay: Mycobacterium tuberculosis growth inhibition, primary screen (AID 1259343)
Details: inhibition: at 10 µM, active compounds read high; outcome: 10 uM

Row | SMILES | inhibition
1 | Cc1ccc(OCC2CN(C(=O)COc3ccc(F)cc3)CCO2)cc1 (stereo unspecified) | 82.5% (active)
2 | O=S(=O)(Nc1cccc(F)c1)c1cc(Br)ccc1Br | 29.6%
3 | CC1Sc2ccc(C(=O)N(C)Cc3cccc(Cl)c3)cc2NC1=O (stereo unspecified) | 30.6%
4 | CN(N=Cc1sc2ccccc2c1O)c1ccccc1 | -9.99%
5 | CCN(CCS(=O)(=O)c1cc(Cl)ccc1Cl)CC(=O)NC(C)C | -1.76%
6 | COc1cccc(C(C)N(C)Cc2nc(Cc3cccc(F)c3)no2)c1 (stereo unspecified) | 65.5% (active)
7 | O=C(Nc1ccc(-c2cccc(F)c2)cc1)C1CCCN(C(=O)C2CCOCC2)C1 (stereo unspecified) | 76.7% (active)
8 | CN1/C(=C/C(=O)Nc2ccc(Cl)cc2)C(C)(C)c2ccccc21 | 1.72%
9 | Cc1ccc(-c2nc(C)c(C(C)C)c(N3CCNCC3)n2)cc1 | 44%
10 | COc1ccc(NC(=O)CCc2ccccc2C#N)cc1 | 27.5%
11 | O=S(c1ccccc1)c1ccc2nnnn2n1 (stereo unspecified) | -44%
12 | O=C(Cc1cccc(Cl)c1)N1CCOC(COc2ccc3c(c2)CCCC3)C1 (stereo unspecified) | 44%
13 | Clc1ccc(CSc2ncccn2)cc1 | 55.1% (active)
14 | COC(=O)c1nnn(-c2ccc(C)c(C)c2)c1C(=O)OC | 82.4% (active)
15 | CC(C)c1nc(CCNC(=O)C2CC2c2cccc(O)c2)cs1 (stereo unspecified) | 39.2%
16 | CCOC(=O)CSc1ccc(NC(=O)c2ccc(C)cc2)nn1 | 93.7% (active)
17 | COc1ccc(N2C(=O)C3N=NN(Cc4cc(C)ccc4C)C3C2=O)cc1Cl (stereo unspecified) | -29.4%
18 | O=c1c(Cl)c(Oc2ccccc2)cnn1Cc1ccccc1 | 24.6%
19 | CC(C)Cn1c(-c2ccco2)nc2c(c(=O)c3ccccc3n2C)c1=O | -27.4%
20 | CC(C)Cc1nnc(NC(=O)c2cccc(C#N)c2)s1 | 20.8%
21 | O=[N+]([O-])c1ccccc1NN=C1CCCCc2ccccc21 | 5.1%

Row | SMILES | inhibition
22 | O=c1cnnc(SCc2ccc(C(F)(F)F)cc2)[nH]1 | 84.2% (active)
23 | O=C(NCCCc1ccccc1)c1cc(=O)c(OCc2ccccc2)co1 | 99.7% (active)
24 | Cc1nonc1OCCCNc1ccc([N+](=O)[O-])cc1 | 37.2%
25 | COCCCn1c(=S)[nH]c2sc3c(c2c1=O)CCCC3 | 20.5%
26 | Cc1ccc(-n2nnc(C(=O)OCc3ccccc3C)c2C)cc1 | 93.8% (active)
27 | COC(=O)NNC(=S)NC(=O)C12CC3CC(CC(C3)C1)C2 | 97.8% (active)
28 | CCOC(=O)NC(O)C(F)(F)C(F)(F)C(F)(F)C(F)(F)C(F)(F)C(F)F (stereo unspecified) | 27.7%
29 | CN1C(=CC=NNc2nc3ccccc3s2)C(C)(C)c2ccccc21 | 97% (active)
30 | Cc1cc(=O)[nH]c(-n2nc(C3CC3)cc2NC(=O)c2ccc(F)cc2)n1 | 99.8% (active)
31 | COc1ccccc1N1CCC(CNc2cncc(Cl)n2)C1 (stereo unspecified) | 85% (active)
32 | CC(NC(=O)C1CC(c2cccc(F)c2)=NO1)c1ccc(F)cc1F (stereo unspecified) | 84.1% (active)
33 | COc1ccccc1CCNc1nncc(-c2ccccc2)n1 | inactive
34 | CN(CC(=O)Nc1ccccc1Br)C1CCc2ccccc21 (stereo unspecified) | 34.1%
35 | Cc1cccc2cc(CNC(C)Cc3ccco3)c(Cl)nc12 (stereo unspecified) | 24.3%
36 | Cc1ccc(-c2cc(C(=O)O)n3nc(C(C)(C)C)cc3n2)cc1 | 103% (active)
37 | COc1cccc(CC(=O)Nc2ccc3c(c2)CCC3)c1 | -43.3%
38 | Cc1nnc(NC(=O)c2ccc(C(F)(F)F)cc2)o1 | 101% (active)
39 | Cc1cc(NC(=O)C(C)Nc2ccc(Br)c(C)c2)on1 (stereo unspecified) | 14%
40 | COc1ccc(Br)c(Cn2c(C)c(C(=O)NCc3ccccc3C(F)(F)F)sc2=O)c1 | 58.8% (active)
41 | CNc1nnc(SCc2sc3ccccc3c2Cl)s1 | 48.5%
42 | Fc1ccccc1CSc1ncnc2c1nnn2Cc1ccccc1F | 94.8% (active)

Row | SMILES | inhibition
43 | COc1ccnc(NC2CCC(c3ccccc3)CC2)n1 (stereo unspecified) | 68.9% (active)
44 | CSc1ncc(CN2CCCC(C(=O)c3ccc(Oc4ccccc4)cc3)C2)cn1 (stereo unspecified) | 92.1% (active)
45 | c1ccc(-c2nc(SCC3CCOCO3)oc2-c2ccccc2)cc1 (stereo unspecified) | -19.9%
46 | CCn1cc(C(CC(=O)O)c2cccc(F)c2)c2ccccc21 (stereo unspecified) | 18.8%
47 | O=C(Nc1ccccc1OCCCc1ccccc1)C1CCOC1 (stereo unspecified) | 83% (active)
48 | CC(=NNC(N)=S)C12CC3CC(CC(C3)C1)C2 | 14.6%
49 | O=C(NCCc1ccco1)c1ccc(Br)cc1F | 5.5%
50 | O=C(COc1ccc(F)cc1)N1CCOC(COCc2c(Cl)cccc2Cl)C1 (stereo unspecified) | 34%
51 | N#Cc1c(Cl)c(Cl)c(Cl)c(C#N)c1Cl | 102% (active)
52 | CN(C1CCCCC1)S(=O)(=O)NC1COc2ccccc21 (stereo unspecified) | 37.8%
53 | Cc1nc(N)sc1N=Nc1ccc(Br)cc1 | 23.2%
54 | Nc1ccc(F)cc1-c1nc(CCOc2ccccc2)no1 | 74.1% (active)
55 | Cc1cn2nc(NC3CCc4ccccc43)sc2n1 (stereo unspecified) | 41.4%
56 | CCOc1ccc(OCCCOc2cccc(C)c2C)cc1 | 73.5% (active)
57 | O=C(NC1CCCCCC1)c1ccco1 | 55.1% (active)
58 | O=C(c1ccc(N2CCCCC2)c([N+](=O)[O-])c1)N1CCc2ccccc21 | 23.8%
59 | CCOC(=O)c1sc(N)c(C(=O)OCC)c1C | 32.7%
60 | CC(C)Oc1ccc(CNC(=O)c2cc(Cl)ccc2F)cn1 | -0.38%
61 | C1CCC(C(CC2CCCCN2)C2CCCCC2)CC1 (stereo unspecified) | 55.1% (active)
